The record followed here is PubChem BioAssay.

Assay [1] concerns Plasmodium falciparum Sir2 (PF13_0152, Sir2A). As to the kind of experiment: Plasmodium falciparum Sir2A binding compounds – biochemical, small-molecule microarray, 635 nm fluorescence, primary screen (AID 1098).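 Note: score merges spot fluorescence intensity with its signal-to-noise ratio.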 As to conditions: fluorescence 635 nm, higher = more signal.
A short description of assay [2]: probe aDKK1 binding to arrayed compounds – biochemical, biotinylated probe, 635/667 nm fluorescence, primary screen (AID 1099).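 Note: score merges 667nm spot fluorescence with signal to noise across triplicate slides; reference of the scale not given here.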 The conditions noted are these: small-molecule microarray, higher = more signal.
Assay [3] in a line: probe aCHRDL2 binding to arrayed compounds – biochemical, biotinylated probe, 635/667 nm fluorescence, primary screen (AID 1100). The conditions noted are these: small-molecule microarray, higher = more signal.
Assay [4] can be described thus: change in splice reporter luminescence, either direction, cell-based, HEK293, spliceosome inhibition project, primary screen (AID 1101).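 Note: HEK293 cells carrying a splicing-competent luciferase reporter gene; test concentration not given here.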 The conditions noted are these: HEK293 splicing luciferase reporter, 24 h, higher = more signal, called active from +8 up or from −8 down.
The target in assay [5] is Fibroblast growth factor 10 (Homo sapiens) (UniProt O15520). As to the kind of experiment: compounds binding fibroblast growth factor 10 – biochemical, small-molecule microarray, 635 nm fluorescence, primary screen (AID 1102). As to conditions: FGF10 binding, fluorescence 635 nm, higher = more signal.
Chain of Fibroblast growth factor 10 (Homo sapiens) (O15520 whole entry, looked up): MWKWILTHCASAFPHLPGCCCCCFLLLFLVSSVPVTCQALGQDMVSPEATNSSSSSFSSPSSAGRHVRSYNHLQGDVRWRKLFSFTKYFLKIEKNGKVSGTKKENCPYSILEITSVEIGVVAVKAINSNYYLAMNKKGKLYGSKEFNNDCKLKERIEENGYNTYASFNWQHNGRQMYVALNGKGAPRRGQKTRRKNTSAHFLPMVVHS
The subject of assay [6] is glycogen synthase kinase-3 (GSK3A per assay name; protocol says GSK3B). As to the kind of experiment: compounds binding glycogen synthase kinase-3 – biochemical, small-molecule microarray, 635 nm fluorescence, GSK3A, primary screen (AID 1103). Note: the record names both GSK3A and GSK3B. The conditions noted are these: fluorescence 635 nm, higher = more signal.
Assay [7] addresses Epidermal growth factor receptor (Homo sapiens) (UniProt P00533). As to the kind of experiment: compounds binding epidermal growth factor receptor – biochemical, small-molecule microarray, 635 nm fluorescence, primary screen (AID 1104).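 Note: score merges 667 nm emission intensity with spot signal to noise over triplicate slides.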 As to conditions: EGFR binding, higher = more signal.
Assay [8] addresses Follistatin-related protein 3 (Homo sapiens) (UniProt O95633). As to the kind of experiment: compounds binding follistatin-related protein 3 – biochemical, small-molecule microarray, 635 nm fluorescence, primary screen (AID 1105).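 Note: score merges emission near 667 nm and signal to noise per printed spot across three slides.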 The conditions noted are these: FSTL3 binding, higher = more signal.
Assay [9] has as its target Dickkopf-related protein 1 (Homo sapiens) (UniProt O94907). As to the kind of experiment: small molecules binding DKK1 protein – biochemical, small-molecule microarray, 635 nm fluorescence scan, primary screen (AID 1106).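 Note: score merges emission near 667 nm with signal to noise over three replicate slides.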 As to conditions: higher = more signal.
For assay [10], the system named is Inhibin beta A chain (activin A). As to the kind of experiment: small molecules binding activin A – biochemical, small-molecule microarray, 635 nm fluorescence scan, primary screen (AID 1107).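 Note: mouse activin A protein probed at 4.33 µg/mL on printed slides; score merges bound-protein fluorescence near 667 nm with spot signal-to-noise.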 As to conditions: INHBA, higher = more signal.

Active and inactive are the calls of the source.

Chain of Follistatin-related protein 3 (Homo sapiens) (O95633 whole entry, looked up): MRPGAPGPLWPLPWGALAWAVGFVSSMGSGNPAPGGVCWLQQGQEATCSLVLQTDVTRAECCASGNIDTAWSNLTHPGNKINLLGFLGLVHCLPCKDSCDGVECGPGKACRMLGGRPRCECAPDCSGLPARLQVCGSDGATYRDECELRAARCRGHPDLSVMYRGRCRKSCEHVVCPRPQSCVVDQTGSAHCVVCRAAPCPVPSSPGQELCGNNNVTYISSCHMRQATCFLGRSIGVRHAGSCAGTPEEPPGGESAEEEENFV
Chain of Dickkopf-related protein 1 (Homo sapiens) (O94907 whole entry, looked up): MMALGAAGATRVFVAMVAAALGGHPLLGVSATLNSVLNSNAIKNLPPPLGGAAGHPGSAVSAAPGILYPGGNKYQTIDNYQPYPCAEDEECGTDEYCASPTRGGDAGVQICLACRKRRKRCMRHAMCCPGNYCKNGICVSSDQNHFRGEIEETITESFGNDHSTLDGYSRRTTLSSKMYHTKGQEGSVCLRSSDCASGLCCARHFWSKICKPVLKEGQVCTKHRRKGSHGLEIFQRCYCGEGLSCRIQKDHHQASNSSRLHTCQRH
Chain of Epidermal growth factor receptor (Homo sapiens) (P00533 whole entry, looked up): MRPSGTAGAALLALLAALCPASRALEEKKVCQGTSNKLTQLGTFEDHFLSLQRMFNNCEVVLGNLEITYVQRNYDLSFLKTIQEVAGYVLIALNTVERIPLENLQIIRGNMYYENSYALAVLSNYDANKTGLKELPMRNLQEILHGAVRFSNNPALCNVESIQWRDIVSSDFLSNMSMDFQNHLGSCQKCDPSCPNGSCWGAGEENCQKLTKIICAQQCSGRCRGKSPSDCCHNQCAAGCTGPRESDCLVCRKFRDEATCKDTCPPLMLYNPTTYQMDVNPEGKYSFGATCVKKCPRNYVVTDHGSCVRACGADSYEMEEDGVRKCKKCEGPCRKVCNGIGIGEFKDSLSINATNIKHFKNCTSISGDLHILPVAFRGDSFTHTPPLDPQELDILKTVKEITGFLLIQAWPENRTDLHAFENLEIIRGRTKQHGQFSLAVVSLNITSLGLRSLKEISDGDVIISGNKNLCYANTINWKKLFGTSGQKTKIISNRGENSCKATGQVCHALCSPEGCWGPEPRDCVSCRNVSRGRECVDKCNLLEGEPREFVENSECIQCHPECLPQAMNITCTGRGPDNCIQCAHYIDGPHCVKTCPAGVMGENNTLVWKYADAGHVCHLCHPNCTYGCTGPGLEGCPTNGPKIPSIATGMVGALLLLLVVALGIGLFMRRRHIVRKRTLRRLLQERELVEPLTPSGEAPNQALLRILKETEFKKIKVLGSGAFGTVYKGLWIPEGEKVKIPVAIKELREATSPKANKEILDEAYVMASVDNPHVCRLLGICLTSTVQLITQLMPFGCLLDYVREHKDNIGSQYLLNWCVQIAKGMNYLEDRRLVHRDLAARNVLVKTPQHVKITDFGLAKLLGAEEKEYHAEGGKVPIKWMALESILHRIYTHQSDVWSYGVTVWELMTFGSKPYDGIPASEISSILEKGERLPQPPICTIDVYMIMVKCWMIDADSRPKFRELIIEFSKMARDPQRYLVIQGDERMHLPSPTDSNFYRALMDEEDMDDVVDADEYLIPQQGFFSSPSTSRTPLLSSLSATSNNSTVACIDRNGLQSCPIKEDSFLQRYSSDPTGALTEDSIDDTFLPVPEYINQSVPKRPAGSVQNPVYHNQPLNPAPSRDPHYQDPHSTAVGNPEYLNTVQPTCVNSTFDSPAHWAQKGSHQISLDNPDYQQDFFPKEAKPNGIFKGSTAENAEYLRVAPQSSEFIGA

Consider `COc1cccc(C[C@H]2C[C@@H](CO[Si](C(C)C)(C(C)C)C(C)C)N3C(=O)[C@@]4(C(C)=O)O[C@@]23[C@@H]2C(=O)N(C)C(=O)[C@@H]24)c1`, for which the composite z-score in assay [1] was 0.95; in assay [2], -0.0648; in assay [3] it was -0.197; in assay [5] it was 1.22; in assay [6], 0.5; in [7] it was 0.494. Besides, the composite z-score in assay [8] was 1.17; in assay [9] it was 1.62; in assay [10], -0.0336. Further, in assay [4], the z-score is -0.989 (inactive).
For the compound `C=C(COC)C(=O)CC[C@@H](OC(=O)c1cccnc1)c1cccc(OCCO)c1`, the composite z-score in assay [1] is 0.709; in assay [2] it was 0.119; in [3], 0.618; in [5], 1.27; in assay [6], -0.284; in [7], -0.0749. The results for the composite z-score in assay [8], in assay [9] and in assay [10] were 0.652, 0.284 and 1.37, respectively. In assay [4], the z-score was 3.33 (inactive).
In the case of `CCCCN1CC=CC23O[C@@H]4C=CCOC(=O)[C@@H]4[C@H]2C(=O)N(C(CO)C(C)C)[C@@H]3C1=O` (stereo not given in full), the composite z-score is -0.662 in [1]; -0.353 in assay [2]; -0.476 in assay [3]; -0.372 in assay [5]; -0.13 in assay [6]; -0.759 in assay [7]. The composite z-score in [8] is 0.0236; in assay [9] it was 0.185; in assay [10], 0.843. In addition, the z-score in assay [4] was -0.116 (inactive).
With `C=CCC(OC(C)=O)[C@@H]1[C@@H](N(Cc2ccc(-c3cccc(C(F)(F)F)c3)o2)C(=O)Cc2ccc(F)cc2)c2cc(OCCCO)ccc2N1C(=O)c1ccc2ccccc2c1` (stereo not given in full), the composite z-score in assay [1] is 0.819; in [2], -0.185; in [3], 0.429; in assay [5], -0.701; in [6] it was -1.87; in assay [7], -0.659. Moreover, the composite z-score in assay [8] was 0.199; in assay [9] it was -0.0392; in [10] it was 1.08. Also, in assay [4], the z-score is -0.182 (inactive).
On to `COC(=O)Cn1c(C(=O)N(C)C)cc2c1C[C@H]1CN(C(=O)c3ccccc3)[C@@](Cc3ccc(OC)cc3)(C(=O)OC)[C@@H]21`, for which the composite z-score was 1.39 in assay [1]; 0.311 in [2]; 0.635 in assay [3]; 1.13 in assay [5]; -0.196 in [6]; 0.0287 in assay [7]. For the same compound, the composite z-score in assay [8] is 0.36; in [9], -0.165; in assay [10], 0.421. In assay [4], the z-score was -4.19 (inactive).
Take `COc1ccc([Si](C)(C)[C@H]2[C@H](CCn3cc([C@H](O)c4ccccc4)nn3)O[C@@]3(C(=O)N(C)c4c(Br)cc(C)cc43)[C@@H]2C)cc1`: the composite z-score is -0.34 in assay [1]; -0.189 in assay [2]; 0.387 in assay [3]; 0.574 in [5]; 0.0322 in assay [6]; -0.597 in assay [7]. Further, the results for the composite z-score in [8], in [9] and in assay [10] were -0.499, 0.335 and 0.227, respectively. Besides, the z-score in assay [4] was -0.923 (inactive).
For the compound `CC(C)C(=C=CC[C@@H](O)c1ccccc1OCCO)C[C@@H](O)c1cc(Cl)cc(Cl)c1O`, the composite z-score in assay [1] was 0.665; in assay [2], -0.102; in assay [3], -0.555; in assay [5] it was 1.46; in assay [6] it was 1.13; in [7] it was 0.472. The results for the composite z-score in assay [8], in assay [9] and in assay [10] were 1.16, 0.741 and 0.169, respectively. The z-score in assay [4] is -1.59 (inactive).
As for `CCOC(=O)C[C@H]1[C@H](OC(=O)c2ccc(-c3ccccc3)cc2)[C@@H](NC(=O)c2ccc3ccccc3c2)c2cc(OCCCO)ccc2N1C(=O)c1ccccc1`, the composite z-score in assay [1] is 0.34; in assay [2], -0.393; in [3], 0.211; in assay [5], 1.28; in [6], 0.972; in [7], 0.514. The results for the composite z-score in assay [8], in [9] and in assay [10] were 0.341, -0.149 and -0.121, respectively. Also, the z-score in [4] is 0.173 (inactive).
Turning to `COc1ccc(CCNC(=O)[C@@H]2c3ccccc3C(=O)N(CC34CC5CC(CC(C5)C3)C4)[C@H]2c2ccc(CO)cc2)cc1`, the composite z-score in assay [1] is 0.959; in assay [2], -0.0038; in [3], 0.309; in assay [5], 1.06; in [6] it was 0.406; in assay [7], 0.277. Also, the values for the composite z-score in assay [8], in [9] and in assay [10] were 0.644, 0.323 and 0.64, respectively. Also, in assay [4], the z-score is -1.02 (inactive).
As to `CCOC(=O)C[C@H]1[C@H](OC(=O)c2ccc(C(=O)c3ccccc3)cc2)[C@@H](NC(=O)c2ccc3ccccc3c2)c2cc(OCCCO)ccc2N1C(=O)c1ccc2ccccc2n1`, the composite z-score worked out at 0.608 in assay [1]; 0.124 in assay [2]; 0.0404 in [3]; 0.388 in assay [5]; 0.712 in [6]; 0.598 in assay [7]. Also, the composite z-score in assay [8] was determined as 0.624; in assay [9] it was 0.713; in assay [10] it was 0.676. The z-score in [4] was -0.372 (inactive).
In the case of `COCCOC(=O)N1C(=O)[C@@]2(c3cc(C#CC4(O)CCCCCC4)ccc31)[C@H](c1ccccc1OCCO)N1[C@H](c3ccccc3)[C@H](c3ccccc3)OC(=O)[C@H]1[C@@H]2C(=O)N1CCCCCCC1`, the composite z-score in assay [1] was 1.56; in [2], 2.22; in assay [3] it was 1.43; in assay [5], 0.846; in assay [6], 0.502; in assay [7], 0.638. For the same compound, the composite z-score in assay [8] stood at 1.5; in [9], 1.09; in assay [10] it was 1.71. Further, the z-score in assay [4] is -0.901 (inactive).
Turning to `C#CCN(C/C=C/c1ccccc1)[C@H](CO[Si](C)(C)C(C)(C)C)c1ccccc1`, the composite z-score was 0.209 in assay [1]; -0.454 in [2]; -0.541 in [3]; 0.108 in assay [5]; -0.871 in assay [6]; -0.468 in assay [7]. Also, the composite z-score in [8] was -0.261; in assay [9] it was -0.156; in assay [10] it was -0.0543. In addition, the z-score in assay [4] is -0.736 (inactive).
As to `COCCOC(=O)N1C(=O)[C@@]2(c3ccccc31)[C@H](C(=O)N1CCCCCCC1)[C@H]1C(=O)O[C@H](c3ccccc3)[C@H](c3ccccc3)N1[C@@H]2c1ccc(O)cc1`, the composite z-score in assay [1] amounted to 1.86; in assay [2], 2.77; in assay [3], 1.76; in assay [5], 1.38; in assay [6] it was 1.35; in assay [7], 1.32. Further, the figures for the composite z-score in [8], in assay [9] and in assay [10] were 1.68, 1.93 and 1.92, respectively. The z-score in [4] was -0.216 (inactive).
As for `C=CCN1C(=O)[C@]2(O[C@H](CCn3cc([C@H](O)c4ccccc4)nn3)[C@@H]([Si](C)(C)c3ccc(OC)cc3)[C@@H]2C)c2cc(N3C(=O)c4cccc5cccc3c45)ccc21`, the composite z-score was 0.783 in assay [1]; -0.168 in assay [2]; 0.195 in assay [3]; 0.57 in assay [5]; -0.549 in [6]; -0.795 in assay [7]. The composite z-score is 0.187 in [8], -0.857 in assay [9] and -0.302 in [10]. The z-score in assay [4] is -1.18 (inactive).
With `COCCOC(=O)N1C(=O)[C@@]2(c3ccccc31)[C@H](c1ccc(OCCO)cc1)N1[C@H](c3ccccc3)[C@H](c3ccccc3)OC(=O)[C@H]1[C@@H]2C(=O)N1CCN(c2ncccn2)CC1`, the composite z-score in assay [1] came to 1.22; in [2] it was 0.639; in assay [3], 0.539; in assay [5], 1.42; in [6], 1.34; in [7], 0.791. Besides, the values for the composite z-score in assay [8], in assay [9] and in assay [10] were 1.44, 1.09 and 0.943, respectively. Besides, in assay [4], the z-score was -0.483 (inactive).
Consider `COc1ccc(NN2C(C(O)c3ccc(OC)cc3)C=CC3C(=O)N(C4CCCCC4)C(=O)C32)cc1` (stereo not given), for which the composite z-score is 0.797 in assay [1]; 0.702 in [2]; 0.501 in assay [3]; 0.608 in assay [5]; 1.14 in assay [6]; 0.556 in [7]. Besides, the figures for the composite z-score in assay [8], in [9] and in [10] were 1.04, -0.101 and 1.2, respectively. Further, the z-score in assay [4] was -0.316 (inactive).
